Molecules are shown by their SMILES. This is part of a sample that, as a whole, favours compounds with a hit. Of some 83,000 tested, about 20% had one in any assay.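 The test compound was applied at a single concentration to cells in 96-well plates for 48 hours, and percent growth was recorded.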 Values without a mark were called inactive. Activity calls are given as the source filed them. How the source made its calls: active means growth percent below 10; inactive means the rest.

Consider eight compounds from PubChem BioAssay (NCI).

Holding throughout (assay): NCI-60 one-dose screen, 48 h (100 = growth as untreated, 0 = no growth, -100 = all killed)
What all share (settings): 10 µM unless noted

For test [1], the system named is DU-145 prostate.
In test [2] the test system is K-562 leukemia.
The test system of test [3] is MALME-3M melanoma.
For test [4], the system named is MDA-MB-231 breast.
Test [5] relates to RXF 393 renal.
The test system of test [6] is SF-268 CNS.
The test system of test [7] is SF-295 CNS.
Test [8] deals with SF-539 CNS.
Test [9] has as its system UACC-257 melanoma.
In test [10] the test system is HCT-15 colon.
In test [11] the test system is HT29 colon.
Test [12] relates to SNB-75 CNS.
The subject of test [13] is SNB-19 CNS.
Test [14] concerns U251 CNS.
For test [15], the system named is PC-3 prostate.
The test system of test [16] is SK-MEL-5 melanoma.
Test [17] relates to UACC-62 melanoma.
The test system of test [18] is LOX IMVI melanoma.
Test [19] deals with SK-MEL-28 melanoma.

Regarding `CCCc1cc2cc(-n3nc(C)c4c3CC(C)(C)CC4=O)cc(NC3CCSCC3)c2c(=O)[nH]1`, the growth is 42.9% in test [1]; 19% in test [2]; 64.6% in test [3]; 55.6% in [4]; 33.7% in [5]; 81.2% in test [6]. The growth in test [7] was 62.2%; in test [8] it was 75.4%; in [9] it was 84.6%; in test [10], 41.4%; in test [11], 9.23% (active); in test [12], 102%. The growth in [13] is 72%; in test [14] it was 72.3%; in test [15], 55.2%; in [16], 70.4%; in test [17], 53.2%; in test [18], 54.8%. The growth in test [19] is 68.6%.
On to `Cc1ccc(S(=O)(=O)NCCCNc2nccc(-c3c(-c4cccc(F)c4)nc4occn34)n2)cc1`, for which the growth in [1] is 73.8%; in test [2], 36.7%; in test [3], 64.6%; in test [4] it was 64%; in test [5] it was 77.7%; in test [6] it was 61.6%. The growth in test [7] is 100%; in test [8] it was 95.1%; in [9], 91.5%; in test [10], 73.4%; in test [11] it was 27.8%; in test [12], 73.5%. Besides, the growth in test [13] was 90.7%; in [14], 70.6%; in test [15] it was 44.3%; in test [16] it was 67.2%; in test [17], 58.6%; in [18], 57.9%. Moreover, the growth in test [19] is 95.9%.
In the case of `CNC(=O)c1cc(Oc2ccc3nc(NC(=O)c4ccc5ncccc5c4)sc3c2)ccn1`, the growth is 105% in test [1]; 93.7% in test [2]; 80.5% in test [3]; 98.6% in test [4]; 109% in test [5]; 97.4% in [6]. Also, the growth in test [7] was 86.9%; in test [8] it was 107%; in test [9] it was 93.1%; in [10], 91.1%; in test [11] it was 69.9%; in test [12] it was 86.5%. The growth in test [13] was 95.1%; in test [14], 93.6%; in test [15] it was 93.2%; in [16], 86.4%; in [18], 99.6%; in [19] it was 101%.
For the compound `COc1ccc(C2CC(c3ccc4ccccc4c3)=NN2c2nc(O)c(C3=c4cc(OC)ccc4=NC3=O)s2)cc1` (stereo unspecified), the growth in test [1] is 1.32% (active); in test [2], 0.0361% (active); in test [3], -61.7% (active); in test [4], -54.7% (active); in test [5], -66.3% (active); in test [6] it was -32.5% (active). In addition, the growth is -59% (active) in [7]; -27.9% (active) in test [8]; -52.5% (active) in test [9]; -29.1% (active) in [10]; -57.3% (active) in test [11]; -57.1% (active) in [12]. Besides, the growth in test [13] is -14.2% (active); in [14], -92% (active); in test [15] it was -71.1% (active); in test [16] it was -93.3% (active); in [17], -56% (active); in test [18] it was -77.6% (active). For the same compound, the growth in [19] was -48.5% (active).
As to `COc1ccc2c(c1)c(-c1noc(C(=O)c3cn(C)c4ncc(Br)cc34)n1)cn2C`, the growth is 50.4% in test [1]; 71% in test [2]; 28.1% in test [3]; 25.4% in test [4]; 27.9% in [5]; 62.8% in test [6]. In addition, the growth in test [7] was 89%; in [8], 25.7%; in test [9] it was 92.8%; in test [10] it was 68.4%; in test [11] it was 58%; in [12], -12.8% (active). In addition, the growth was 78.7% in [13]; 68.6% in test [14]; 39.7% in test [15]; 50.6% in test [16]; 65.6% in test [17]; 70.9% in [18]. In [19], the growth was 71.1%.
Regarding `COc1ccc(/C=C(/C2=NCCN2)n2ccc3ccccc32)cc1`, the growth in test [1] is 96.2%; in test [2], 84.3%; in [3] it was 87%; in [4], 89.5%; in test [5], 77.9%; in test [6] it was 79.3%. The growth in test [7] was 85.8%; in test [8], 92.7%; in test [9], 94.3%; in test [10], 95.7%; in [11] it was 89%; in [12] it was 65%. Besides, the growth was 91.6% in [13]; 89% in test [14]; 73.4% in [15]; 94.7% in [16]; 86.8% in [17]; 84.7% in test [18]. Also, the growth in test [19] is 104%.
For `O=C(O)c1cn(C2CC2)c2cc(N3CCN(Cc4c(O)ccc5ccccc45)CC3)c(F)cc2c1=O`, the growth in test [1] was 3.75% (active); in [2], 58.4%; in test [3] it was 10.9%; in test [4], 43.6%; in test [5] it was -29.2% (active); in test [6] it was 47.1%. For the same compound, the growth in [7] is 39.3%; in [8] it was -17.7% (active); in test [9] it was 35.1%; in test [10] it was 5.61% (active); in test [11], -46.7% (active); in [12], -20.8% (active). The growth is 83.1% in test [13]; 37.5% in test [14]; 36.1% in [15]; 58.4% in test [16]; 38.8% in test [17]; 37.1% in test [18]. Besides, the growth in [19] is 27.8%.
Take `CCc1ccc(-c2ccc(COc3ccc(CC4SC(=O)NC4=O)cc3)cc2)cc1` (stereo unspecified): the growth in [1] is 88.8%; in test [2] it was 34.8%; in test [3] it was 67.3%; in test [4], 77.3%; in test [5] it was 102%; in [6], 76.7%. Besides, the growth was 75.8% in test [7]; 77% in test [8]; 86.3% in test [9]; 56.4% in [10]; 103% in test [11]; 76.2% in test [12]. In addition, the growth in test [13] was 87.1%; in test [14], 72.8%; in test [15], 65.6%; in [16], 39.8%; in test [17], 60.2%; in test [18], 63.3%. In addition, in [19], the growth was 85%.
